The text below walks through data of paper PMC7862700, “An all-to-all approach to the identification of sequence-specific readers for epigenetic DNA modifications on cytosine”.

What all share (assay): DAPPL (digital affinity profiling via proximity ligation, sequencing); 10 mM Tris-HCl pH 7.5, 50 mM NaCl, 1 mM DTT, 4% glycerol, room temperature, 30 min; GST-TFs on glutathione beads, 16-mer random dsDNA library, 0.1% formaldehyde crosslink after washing; high values mean tight binding
One test addresses T1, EHF (Homo sapiens, UniProt Q9NZC4 1-300).
T1 sequence: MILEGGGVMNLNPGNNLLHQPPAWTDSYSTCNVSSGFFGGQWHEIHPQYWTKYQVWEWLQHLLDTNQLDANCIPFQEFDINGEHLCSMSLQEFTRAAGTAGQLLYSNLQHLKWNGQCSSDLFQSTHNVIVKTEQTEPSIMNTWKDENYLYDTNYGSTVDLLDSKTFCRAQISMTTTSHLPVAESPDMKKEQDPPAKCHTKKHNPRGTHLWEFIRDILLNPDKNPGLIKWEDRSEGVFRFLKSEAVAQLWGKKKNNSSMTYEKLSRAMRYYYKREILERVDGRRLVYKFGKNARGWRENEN
The following applies: protein: recombinant; tags: N-terminal GST; dsDNA, one strand shown. In a few lines: (§1)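 Human transcription factors carrying a GST fusion were produced in yeast, bound to glutathione beads, tagged with DNA barcodes and pooled together with a tag-only sample. Each pool was held with 200 nmole of a random double-stranded 16-mer DNA library in Tris/NaCl/DTT/glycerol buffer for 30 min at room temperature, then washed, crosslinked in 0.1% formaldehyde, proximity-ligated with BsaI/T4 ligase (1 h, 37 °C), PCR-amplified and sequenced on an Illumina NextSeq500. Binding signal is the read frequency of each hexamer for a given factor divided by its frequency in the tag-only sample.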

A further test has as its target T2, ELK3 (Homo sapiens, UniProt P41970 1-407).
T2 sequence: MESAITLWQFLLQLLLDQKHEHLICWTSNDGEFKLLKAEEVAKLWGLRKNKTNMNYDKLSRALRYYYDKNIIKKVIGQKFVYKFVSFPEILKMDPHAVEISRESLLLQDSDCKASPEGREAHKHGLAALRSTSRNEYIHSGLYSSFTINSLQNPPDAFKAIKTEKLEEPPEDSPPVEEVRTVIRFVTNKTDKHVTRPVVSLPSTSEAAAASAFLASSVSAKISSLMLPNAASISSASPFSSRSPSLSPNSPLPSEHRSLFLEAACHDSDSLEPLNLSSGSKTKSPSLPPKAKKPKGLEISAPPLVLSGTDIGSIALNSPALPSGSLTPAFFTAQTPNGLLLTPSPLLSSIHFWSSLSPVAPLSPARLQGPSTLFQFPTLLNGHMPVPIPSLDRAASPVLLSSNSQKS
The conditions noted are these: protein: recombinant; tags: N-terminal GST; dsDNA, one strand shown. In a few lines: as §1

For the next test, the target named is HSF1 (Homo sapiens, UniProt Q00613 1-529). The conditions noted are these: protein: recombinant; tags: N-terminal GST; chain copies: 3; dsDNA, one strand shown. In a few lines: as §1
Another test concerns the target ELF4 (Homo sapiens, UniProt Q99607 1-663). The conditions noted are these: protein: recombinant; tags: N-terminal GST; dsDNA, one strand shown. In a few lines: as §1
The target in another test is T3, ELK4 (Homo sapiens, UniProt P28324-2 1-405).
T3 sequence: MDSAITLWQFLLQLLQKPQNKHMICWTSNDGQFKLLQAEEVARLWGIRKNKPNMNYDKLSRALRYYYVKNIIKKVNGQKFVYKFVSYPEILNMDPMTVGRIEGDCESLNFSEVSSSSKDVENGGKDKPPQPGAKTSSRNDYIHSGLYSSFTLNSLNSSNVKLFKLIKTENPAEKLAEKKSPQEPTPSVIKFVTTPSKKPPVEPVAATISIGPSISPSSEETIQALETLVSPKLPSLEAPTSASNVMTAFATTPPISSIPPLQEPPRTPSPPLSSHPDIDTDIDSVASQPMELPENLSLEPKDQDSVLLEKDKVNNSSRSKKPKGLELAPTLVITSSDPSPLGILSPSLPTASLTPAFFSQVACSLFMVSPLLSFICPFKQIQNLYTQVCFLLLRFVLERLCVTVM
The conditions noted are these: protein: recombinant; tags: N-terminal GST; dsDNA, one strand shown. In a few lines: as §1

Another test concerns the target T4, ELF3 (Homo sapiens, UniProt P78545 1-371).
T4 sequence: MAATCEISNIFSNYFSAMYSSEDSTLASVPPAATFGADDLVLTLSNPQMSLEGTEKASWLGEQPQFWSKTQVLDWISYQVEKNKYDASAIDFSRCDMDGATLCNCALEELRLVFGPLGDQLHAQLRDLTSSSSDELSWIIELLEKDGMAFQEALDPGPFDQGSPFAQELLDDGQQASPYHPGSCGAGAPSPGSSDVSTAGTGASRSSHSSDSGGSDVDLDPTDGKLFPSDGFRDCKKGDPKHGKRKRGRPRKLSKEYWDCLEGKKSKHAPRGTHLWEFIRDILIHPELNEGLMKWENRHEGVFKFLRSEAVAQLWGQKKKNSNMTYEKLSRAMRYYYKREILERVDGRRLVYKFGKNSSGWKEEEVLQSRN
The conditions noted are these: protein: recombinant; tags: N-terminal GST; dsDNA, one strand shown. In a few lines:
as §1

For the next test, the target named is CRX (Homo sapiens, UniProt O43186 1-299). The conditions noted are these: protein: recombinant; tags: N-terminal GST; dsDNA, one strand shown. In a few lines: as §1
Another test addresses T5, ERF (Homo sapiens, UniProt P50548 1-548).
T5 sequence: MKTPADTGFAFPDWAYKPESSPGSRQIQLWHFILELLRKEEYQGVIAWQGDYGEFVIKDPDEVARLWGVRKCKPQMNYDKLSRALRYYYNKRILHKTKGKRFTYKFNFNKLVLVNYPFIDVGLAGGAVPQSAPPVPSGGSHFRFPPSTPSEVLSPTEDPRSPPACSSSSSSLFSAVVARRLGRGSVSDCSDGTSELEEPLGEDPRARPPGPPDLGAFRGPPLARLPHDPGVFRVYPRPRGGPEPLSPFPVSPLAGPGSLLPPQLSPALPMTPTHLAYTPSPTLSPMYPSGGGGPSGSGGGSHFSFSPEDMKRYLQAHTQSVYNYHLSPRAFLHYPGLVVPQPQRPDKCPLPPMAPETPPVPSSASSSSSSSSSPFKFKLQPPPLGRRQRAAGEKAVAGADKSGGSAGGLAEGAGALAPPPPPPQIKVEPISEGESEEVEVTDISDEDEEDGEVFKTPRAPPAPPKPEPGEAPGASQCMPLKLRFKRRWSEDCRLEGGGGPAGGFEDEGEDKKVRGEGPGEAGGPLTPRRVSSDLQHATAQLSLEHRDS
The following applies: protein: recombinant; tags: N-terminal GST; dsDNA, one strand shown. In a few lines: as §1

The next test deals with T6, ETV3L (Homo sapiens, UniProt Q6ZN32 1-361).
T6 sequence: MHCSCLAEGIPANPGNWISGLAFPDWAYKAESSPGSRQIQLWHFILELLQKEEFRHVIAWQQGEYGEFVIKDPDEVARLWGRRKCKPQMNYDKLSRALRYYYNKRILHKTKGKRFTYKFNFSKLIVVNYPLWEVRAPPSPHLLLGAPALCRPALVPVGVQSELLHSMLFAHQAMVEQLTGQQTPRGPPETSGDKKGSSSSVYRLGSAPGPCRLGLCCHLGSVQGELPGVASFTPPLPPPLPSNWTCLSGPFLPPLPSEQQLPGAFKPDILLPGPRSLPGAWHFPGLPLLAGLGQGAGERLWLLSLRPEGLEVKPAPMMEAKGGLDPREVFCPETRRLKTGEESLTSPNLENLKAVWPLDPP
The following applies: protein: recombinant; tags: N-terminal GST; dsDNA, one strand shown. In a few lines:
as §1

A further test concerns the target T7, ETV3 (Homo sapiens, UniProt P41162-2 1-143).
T7 sequence: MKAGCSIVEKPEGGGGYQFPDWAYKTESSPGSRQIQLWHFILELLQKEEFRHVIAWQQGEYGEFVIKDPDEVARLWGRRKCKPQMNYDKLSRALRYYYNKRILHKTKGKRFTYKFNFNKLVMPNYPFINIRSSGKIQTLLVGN
The conditions noted are these: protein: recombinant; tags: N-terminal GST; dsDNA, one strand shown. In a few lines:
as §1

The next test deals with T8, SPIC (Homo sapiens, UniProt Q8N5J4 1-248).
T8 sequence: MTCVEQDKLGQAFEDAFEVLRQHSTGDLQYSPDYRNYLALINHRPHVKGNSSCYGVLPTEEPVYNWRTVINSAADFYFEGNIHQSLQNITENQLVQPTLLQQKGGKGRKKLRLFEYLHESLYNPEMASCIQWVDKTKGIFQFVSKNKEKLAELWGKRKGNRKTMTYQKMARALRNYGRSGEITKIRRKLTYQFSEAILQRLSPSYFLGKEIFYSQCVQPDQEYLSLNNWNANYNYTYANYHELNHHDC
The conditions noted are these: protein: recombinant; tags: N-terminal GST; dsDNA, one strand shown. In a few lines:
as §1

The target of a further test is T9, ETV7 (Homo sapiens, UniProt Q9Y603 1-341).
T9 sequence: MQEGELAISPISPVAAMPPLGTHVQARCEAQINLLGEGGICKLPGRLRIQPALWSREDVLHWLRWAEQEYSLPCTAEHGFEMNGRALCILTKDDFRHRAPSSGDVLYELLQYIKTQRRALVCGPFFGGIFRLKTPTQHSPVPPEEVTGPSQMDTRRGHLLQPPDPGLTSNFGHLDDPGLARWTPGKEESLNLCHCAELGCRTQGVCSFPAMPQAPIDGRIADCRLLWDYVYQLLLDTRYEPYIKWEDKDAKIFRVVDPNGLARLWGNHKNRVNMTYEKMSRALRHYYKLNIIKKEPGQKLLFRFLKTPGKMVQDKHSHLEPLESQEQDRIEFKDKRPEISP
The conditions noted are these: protein: recombinant; tags: N-terminal GST; dsDNA, one strand shown. In a few lines: as §1

HSF1, sequence (Q00613 whole entry): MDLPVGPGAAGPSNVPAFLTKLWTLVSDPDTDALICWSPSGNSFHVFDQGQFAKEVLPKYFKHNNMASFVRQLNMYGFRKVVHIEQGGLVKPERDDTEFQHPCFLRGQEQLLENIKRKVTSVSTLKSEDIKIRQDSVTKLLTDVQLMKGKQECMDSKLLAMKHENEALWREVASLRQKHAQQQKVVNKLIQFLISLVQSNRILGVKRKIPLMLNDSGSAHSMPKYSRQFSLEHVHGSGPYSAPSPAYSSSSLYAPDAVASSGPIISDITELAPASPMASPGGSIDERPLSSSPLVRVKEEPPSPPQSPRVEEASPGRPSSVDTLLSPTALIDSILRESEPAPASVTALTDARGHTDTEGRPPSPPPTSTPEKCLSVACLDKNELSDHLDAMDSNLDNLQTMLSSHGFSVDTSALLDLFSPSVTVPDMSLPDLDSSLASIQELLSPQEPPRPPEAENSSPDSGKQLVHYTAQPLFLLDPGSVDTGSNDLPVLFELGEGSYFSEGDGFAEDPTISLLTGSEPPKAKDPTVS
CRX, sequence (O43186 whole entry): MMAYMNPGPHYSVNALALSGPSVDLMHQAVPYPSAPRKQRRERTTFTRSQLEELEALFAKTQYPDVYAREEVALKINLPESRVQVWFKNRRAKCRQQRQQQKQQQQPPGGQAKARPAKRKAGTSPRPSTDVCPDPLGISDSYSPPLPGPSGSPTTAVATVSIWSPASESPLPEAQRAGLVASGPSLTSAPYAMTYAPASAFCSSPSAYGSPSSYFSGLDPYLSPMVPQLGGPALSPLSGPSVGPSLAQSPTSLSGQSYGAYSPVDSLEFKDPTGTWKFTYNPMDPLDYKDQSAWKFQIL
ELF4, sequence (Q99607 whole entry): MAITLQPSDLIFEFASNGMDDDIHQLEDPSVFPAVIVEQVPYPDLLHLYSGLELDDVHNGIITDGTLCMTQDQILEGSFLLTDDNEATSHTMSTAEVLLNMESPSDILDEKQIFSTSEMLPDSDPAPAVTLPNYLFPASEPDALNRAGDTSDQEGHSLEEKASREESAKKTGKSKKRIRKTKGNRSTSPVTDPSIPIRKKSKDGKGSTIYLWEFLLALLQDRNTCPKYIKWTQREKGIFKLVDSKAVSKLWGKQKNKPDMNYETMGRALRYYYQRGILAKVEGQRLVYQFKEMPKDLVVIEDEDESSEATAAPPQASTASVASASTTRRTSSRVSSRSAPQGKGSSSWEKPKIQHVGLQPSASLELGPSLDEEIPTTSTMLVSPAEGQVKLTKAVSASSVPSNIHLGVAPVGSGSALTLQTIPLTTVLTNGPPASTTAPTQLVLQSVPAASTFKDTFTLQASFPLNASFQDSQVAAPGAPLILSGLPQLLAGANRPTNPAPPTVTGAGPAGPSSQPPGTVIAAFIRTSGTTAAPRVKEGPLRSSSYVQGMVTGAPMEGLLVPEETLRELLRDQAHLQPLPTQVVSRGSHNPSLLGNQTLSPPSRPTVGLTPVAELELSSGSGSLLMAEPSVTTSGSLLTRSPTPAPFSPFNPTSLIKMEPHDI

Turning to CCAGCT, the binding signal was 1.06 fold enrichment (6-mer frequency, TF over GST control) in the test with EHF; 1.02 fold enrichment (6-mer frequency, TF over GST control) with ELK3; 1.03 fold enrichment (6-mer frequency, TF over GST control) in the test with HSF1; 1.02 fold enrichment (6-mer frequency, TF over GST control) in the test with ELF4; 1.14 fold enrichment (6-mer frequency, TF over GST control) with ELK4; 1.04 fold enrichment (6-mer frequency, TF over GST control) in the test with ELF3. Besides, the binding signal is 1.1 fold enrichment (6-mer frequency, TF over GST control) with CRX; 1.01 fold enrichment (6-mer frequency, TF over GST control) with ERF; 1.03 fold enrichment (6-mer frequency, TF over GST control) with ETV3L; 1 fold enrichment (6-mer frequency, TF over GST control) in the test with ETV3.

Consider CTAGGA, for which the binding signal was 1.01 fold enrichment (6-mer frequency, TF over GST control) in the test with EHF; 1.08 fold enrichment (6-mer frequency, TF over GST control) in the test with HSF1; 1.01 fold enrichment (6-mer frequency, TF over GST control) with SPIC.

As for TCGAAG, the binding signal in the test with HSF1 is 1.57 fold enrichment (6-mer frequency, TF over GST control); with SPIC, 1.02 fold enrichment (6-mer frequency, TF over GST control); with CRX it was 1.09 fold enrichment (6-mer frequency, TF over GST control).

AGAAGA: the binding signal with HSF1 is 1.68 fold enrichment (6-mer frequency, TF over GST control); with ELK4, 1.05 fold enrichment (6-mer frequency, TF over GST control); with ELF3 it was 1.03 fold enrichment (6-mer frequency, TF over GST control); with CRX, 1.14 fold enrichment (6-mer frequency, TF over GST control); with ETV7, 1.01 fold enrichment (6-mer frequency, TF over GST control).
